Screening data as filed in PubChem BioAssay.
GPR151 ag – activates the human receptor GPR151; activation, % at 11.2 µM; actives 1% (n = 650,000); Q8TDV0; PathHunter beta-arrestin GPR151 cells, luminescence; in the data active = activation above about 4.9%;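 also: 0% = median of compound wells and 100% = cells with positive control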
MITF primary – blocks human microphthalmia-associated transcription factor; actives 0.91% (n = 650,000); inhibition, % at 2.6 µM; AlphaScreen MITF homodimerization, bead proximity signal; O75030; AID 1259374; in the data active = inhibition above about 50%;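 also: 0% = vehicle wells with protein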
FBW7 activator – activators of human E3 ligase FBW7 | Q969H0 | AID 1259310 | actives 0.13% (n = 650,000) | normalized activity (activation), % at 26.1 µM | AlphaScreen FBW7–phospho-cyclin E peptide binding, activator screen; in the data active = normalized activity above about 1.9%;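 also: purified mutant Fbw7 with reduced substrate affinity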
Target sequence (Q969H0 whole entry, looked up): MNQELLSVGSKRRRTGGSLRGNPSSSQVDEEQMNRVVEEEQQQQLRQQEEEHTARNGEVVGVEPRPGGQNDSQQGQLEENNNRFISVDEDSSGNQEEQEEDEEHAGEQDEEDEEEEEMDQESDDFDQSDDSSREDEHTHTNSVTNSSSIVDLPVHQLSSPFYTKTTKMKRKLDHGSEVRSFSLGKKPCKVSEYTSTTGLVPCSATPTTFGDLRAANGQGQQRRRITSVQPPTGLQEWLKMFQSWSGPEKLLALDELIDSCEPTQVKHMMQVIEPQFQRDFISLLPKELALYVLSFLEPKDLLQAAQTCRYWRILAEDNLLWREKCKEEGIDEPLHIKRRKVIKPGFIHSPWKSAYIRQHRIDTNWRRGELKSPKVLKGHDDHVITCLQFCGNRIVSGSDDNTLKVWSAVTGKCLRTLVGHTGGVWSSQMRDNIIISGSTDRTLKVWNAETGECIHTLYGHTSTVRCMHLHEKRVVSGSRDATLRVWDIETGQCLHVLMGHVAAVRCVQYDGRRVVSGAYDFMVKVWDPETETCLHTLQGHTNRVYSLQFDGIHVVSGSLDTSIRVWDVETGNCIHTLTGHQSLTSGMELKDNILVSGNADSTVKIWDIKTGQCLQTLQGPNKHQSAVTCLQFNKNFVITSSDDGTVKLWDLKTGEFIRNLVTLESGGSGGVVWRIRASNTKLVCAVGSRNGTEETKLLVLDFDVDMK
TEAD-YAP block – TEAD-YAP interaction inhibition; HEK-TIYL cells, TEAD-Gal4/YAP UAS-luciferase luminescence; inhibition, % at 9.12 µM; actives 1.4% (n = 640,000); in the data active = inhibition above about 32%;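 also: 0% = median of test compound wells and 100% = reference inhibitor wells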
* marks the source's active call; other numbers are inactive results. Shown are actives, neighbours in structure and some others; about 3.5% of the full set was active somewhere.

SMILES	GPR151 ag	MITF primary	FBW7 activator	TEAD-YAP block
CCOCCCNC(=O)Cn1c(=S)[nH]c2c([nH]c3ccc(OC)cc32)c1=O	0	0	0	-1
O=C(NCc1cccnc1)c1ccc(C#Cc2ccccc2)o1	0	-2	0	99*
CCN(c1ccc(C)c(C)c1)S(=O)(=O)c1ccc2[nH]c(=O)c(=O)[nH]c2c1	0	-26	0	6
CN(C)c1ccc(Nc2ncnc3ccc(Br)cc23)cc1	1	-1	0	34*
Cc1ccc(NC(=O)CSc2nc3nc(C)c(Cc4ccccc4Cl)c(C)n3n2)cc1	0	10	0	25
Cc1ccc2c(CSc3nc(N)cc(N)n3)cc(=O)oc2c1	1	8	0	-10
Cc1ccc(-c2csc(/C(C#N)=C\Nc3ccc(S(N)(=O)=O)cc3)n2)cc1	2	6	2.7*	9
Fc1ccc(Nc2nc3nonc3nc2Nc2ccc(F)cc2)cc1	0	-4	0	61*
COc1ccc(OC)c(C2C=C(c3ccc(Cl)cc3)Nc3ncnn32)c1 (configuration not stated)	0	15	0	4
CC(c1ccccc1)N1CC(O)=C(c2nc3ccccc3[nH]2)C1=N (configuration not stated)	1	-1	0	55*
COCCn1nnnc1C(c1cc2cc(C)ccc2[nH]c1=O)N1CCOCC1 (configuration not stated)	0	1	0	-1
CC(=O)CSc1nc(C2CC2)cc(C(F)(F)F)c1C#N	0	11	2.7*	14
O=C(O)c1cc(N2C(=O)C3CCCCC3C2=O)ccc1N1CCOCC1 (configuration not stated)	1	-8	0	6
O=C(NC(c1ccc(Cl)cc1)c1ccc2cccnc2c1O)c1ccccc1 (configuration not stated)	0	17	-1	75*
Cc1ccc(C(=O)N2CCN(c3ccc([N+](=O)[O-])cc3)CC2)c(Cl)c1	-1	-4	0	35*
COC(=O)c1c(C)oc2cc(C)c(NS(=O)(=O)c3ccc(Br)cc3)cc12	0	2	0	34*
CC(C)n1cnc2c(NCc3nc4ccccc4[nH]3)nc(-c3csc4ccccc34)nc21	-1	13	1	16
COc1cc(Sc2ccccc2[N+](=O)[O-])ccc1N	-1	1	0	46*
CN(C)c1ccc(/C=C(\C(N)=O)c2nc3ccccc3[nH]2)cc1	-3	-7	0	83*
O=C1c2ccccc2C(=O)N1CCSc1ncnc2c1cnn2-c1ccccc1	3	-10	0	1
Cc1ccc(-c2nnc(N3CCN(C(=O)c4ccco4)CC3)c3ccccc23)cc1	1	-3	2.3*	26
CCc1nn2c(C(=O)NCc3ccccc3Cl)cc(=O)nc2s1	3	3	0	9
Cc1ccnc(NC(c2ccccc2C)c2ccc3cccnc3c2O)c1 (configuration not stated)	0	17	0	90*
Nc1nc(C2CC2)c(Sc2sc(N)nc2C2CC2)s1	1	7	0	35*
Cc1n[nH]c(=O)nc1N/N=C/c1ccccc1O	-7	94*	-1	18
SMILES	GPR151 ag	MITF primary	FBW7 activator	TEAD-YAP block
O=C(c1ccc(CS(=O)c2ccccc2)o1)N1CCN(c2ccccc2)CC1 (configuration not stated)	1	10	0	42*
CCOC(=O)c1ccccc1NC(=O)Cn1c(-c2nonc2N)nc2ccccc21	0	2	0	52*
COC(=O)c1ccc(N2C(=O)c3ccc(C(=O)Nc4cccc(C)c4)cc3C2=O)cc1	-1	8	0	-40
Cc1[nH]c2ccc(-c3nnc(SCC(=O)Nc4cccc([N+](=O)[O-])c4)n3-c3ccccc3)cc2c1C	1	17	2.4*	2
COc1cccc(NS(=O)(=O)c2ccc3c4c2CC(=O)N4CC(C)S3)c1 (configuration not stated)	-2	16	0	40*
COc1cccc2cc(C(=O)Nc3ccccc3-c3nc4ccccc4[nH]3)oc12	2	-11	0	-10
COC(=O)Nc1nc2ccc(C(=O)c3cccs3)cc2[nH]1	-1	7	0	56*
CN1CCN(c2cccc(-c3ccnc(Nc4ccc(-n5ccnn5)cc4)n3)c2)CC1	-1	9	0	68*
Nc1ncnc(Nc2ccc(OCc3ccccc3)cc2)c1[N+](=O)[O-]	-1	-2	0	-12
COCCNc1ccc2ncc(-c3ccc(O)cc3)n2n1	1	-22	0	58*
Cn1c(-c2cccc([N+](=O)[O-])c2)n[nH]c1=S	0	1	0	3
O=C(c1ccncc1)N1CCC(Oc2ccc(Cl)cn2)CC1	0	13	1	8
O=C(Cc1ccccc1)Nc1ccc(-c2ccc3nnc(-c4ccccn4)n3n2)cc1	-1	25	0	-1
COc1ccc(-c2nc3ncnc(NCCc4ccc(O)cc4)c3[nH]2)cc1	2	11	0	59*
COc1ccc(/C=C2\C(=O)ON=C2C)cc1O	-1	52*	0	7
COc1ccc(CC(=O)NCc2ccco2)cc1	4	8	0	8
COCC(=O)NCc1ccc(Cl)cc1	0	0	0	0
COc1ccc2c(c1)nc(SCC(=O)C(C)(C)C)n2C	0	-1	0	-6
O=C(Nc1ccc(Br)cc1)c1ccc(Br)c(S(=O)(=O)Nc2cccc(Br)c2)c1	-2	4	0	-4
CCOCCCNC(=O)C(C)n1nc(C)n2c(cc3occc32)c1=O (configuration not stated)	-1	6	0	-6
Oc1c(C(Nc2cccc(Cl)c2)c2ccncc2)ccc2cccnc12 (configuration not stated)	0	103*	-2	31
CCOc1ccc(CN2CCN(C(=O)c3ccccc3F)CC2)cc1	0	30	0	40*
O=C(Nc1cccc2ccccc12)c1cc2n(n1)C(C(F)(F)F)CC(c1cccs1)N2 (configuration not stated)	-2	14	0	-9
CC1=C(C(=O)c2ccccc2)C(c2cccc(Br)c2)NC(=O)N1 (configuration not stated)	0	-13	0	-6
CCCN(CCC)Cc1c(C(=O)N/N=C/c2sccc2C)nnn1-c1nonc1N	0	3	0	0
SMILES	GPR151 ag	MITF primary	FBW7 activator	TEAD-YAP block
Cc1ccc(C(=O)C2C(c3cccs3)C(C#N)(C#N)C3C=Cc4ccccc4N23)cc1 (configuration not stated)	1	-17	0	43*
O=C(NCC(c1cccnc1)N1CCN(c2ccccc2)CC1)c1ccc([N+](=O)[O-])cc1 (configuration not stated)	-1	5	0	3
COc1ccc(OC)c(NC(=O)C2=C(C)NC(=O)NC2c2ccc(Br)cc2)c1 (configuration not stated)	0	-9	0	1
CCCCCOC(=O)CSc1nc(N)c2c3c(sc2n1)CCCC3	-1	1	0	-5
Cc1ccc(C2=N/C(=C/c3ccc(C(C)C)cc3)C(=O)O2)cc1C	-1	26	0	7
Cc1ccc2nc(-c3ccc(NC(=O)CSc4nnc(N)s4)cc3)sc2c1	-2	-7	0	59*
N#CCCN1CCN(CN2CCN(CN3CCN(CCC#N)CC3)C2=S)CC1	0	16	0	-1
COc1cccc2cc(S(=O)(=O)c3ccc(F)cc3)c(=O)oc12	-1	6	0	-3
Oc1c(CN2CCN(c3cccc(C(F)(F)F)c3)CC2)cc(COCc2ccccc2)c2cccnc12	-1	1	-1	11
COc1cc(/C=C2/NC(=O)N(Cc3ccc(Br)cc3)C2=O)cc2c1OCO2	1	-2	0	60*
